Laboratory results published in PubChem BioAssay AID1159580 (chemical genetic matrix, 2015).
Where “and” joins values, the source holds several entries; their conditions need not be identical. Identical values can stand only once. Hit rate of the full screen: of about 5,500 compounds, about 2,000 (36%) were called active. Inconclusive results (about 18%) are left out. No stated cut-off is given here; in the data, active means normalized growth mostly below about 0.91 (no sharp cut-off); inconclusive means no clear call, values can overlap the other calls; inactive means mostly above about 0.92. Some of the results follow.

Experiment: chemical genetic growth profiling, strain panel (AID 1159580);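 further: tested at 20 µM; growth read once vehicle control cultures reached saturation at 30 °C; 1 = growth at the plate median or of vehicle wells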
Details: S. cerevisiae deletion strains, growth OD

Measured: normalized growth

O=C1CCCC2C3CC(CN12)[C@@H]1CCCCN1C3 (stereo not given in full)
inactive: locus YAL013W, strain DEP1, stronger effect = lower value 1.02 | locus YAL021C, strain ccr4, stronger effect = lower value 0.988 | locus YAL026C, strain drs2, stronger effect = lower value 1.01 | locus YAL030W, strain snc1, stronger effect = lower value 0.995 | locus YBL061C, strain skt5, stronger effect = lower value 0.995 | locus YBR009C, strain hhf1, stronger effect = lower value 0.999 | locus YBR021W, strain FUR4, stronger effect = lower value 1.04 | locus YBR023C, strain chs3, stronger effect = lower value 1 | locus YBR171W, strain sec66, stronger effect = lower value 0.992 | locus YBR229C, strain ROT2, stronger effect = lower value 0.985 | locus YBR231C, strain swc5, stronger effect = lower value 0.996 | locus YBR279W, strain paf1, stronger effect = lower value 1 | locus YCL011C, strain gbp2, stronger effect = lower value 0.995 | locus YCL016C, strain dcc1, stronger effect = lower value 0.993 | locus YCL029C, strain bik1, stronger effect = lower value 0.982 | locus YCL061C, strain MRC1, stronger effect = lower value 0.998 | locus YCL069W, strain vba3, stronger effect = lower value 0.999 | locus YCR088W, strain abp1, stronger effect = lower value 0.987 | locus YDL005C, strain med2, stronger effect = lower value 0.991 | locus YDL035C, strain GPR1, stronger effect = lower value 1.02 | locus YDL040C, strain nat1, stronger effect = lower value 0.991 | locus YDL074C, strain BRE1, stronger effect = lower value 1 | locus YDL101C, strain DUN1, stronger effect = lower value 0.988 | locus YDL134C, strain PPH21, stronger effect = lower value 0.993 | locus YDL185W, strain tfp1, stronger effect = lower value 0.984 | locus YDL192W, strain arf1, stronger effect = lower value 0.987 | locus YDR001C, strain nth1, stronger effect = lower value 1 | locus YDR069C, strain doa4, stronger effect = lower value 1.01 | locus YDR101C, strain arx1, stronger effect = lower value 0.988 | locus YDR137W, strain rgp1, stronger effect = lower value 1.01 | locus YDR159W, strain sac3, stronger effect = lower value 0.987 | locus YDR162C, strain NBP2, stronger effect = lower value 1.01 | locus YDR195W, strain ref2 0.981 | locus YDR297W, strain sur2, stronger effect = lower value 0.993 | locus YDR318W, strain mcm21, stronger effect = lower value 1 | locus YDR334W, strain swr1, stronger effect = lower value 1.02 | locus YDR335W, strain msn5, stronger effect = lower value 0.998 | locus YDR388W, stronger effect = lower value 0.997 | locus YDR392W, strain spt3, stronger effect = lower value 0.927 | locus YDR502C, strain sam2, stronger effect = lower value 0.989 | locus YEL003W, strain gim4, stronger effect = lower value 1 | locus YEL037C, strain rad23, stronger effect = lower value 1.01 | locus YEL061C, strain CIN8 (second series), stronger effect = lower value 0.998 | locus YEL061C, strain CIN8, stronger effect = lower value 0.997 | locus YER015W, strain faa2, stronger effect = lower value 1.01 | locus YER016W, strain bim1, stronger effect = lower value 0.995 | locus YER110C, stronger effect = lower value 0.977 | locus YER111C, strain swi4, stronger effect = lower value 0.998 | locus YER155C, strain BEM2 (second series), stronger effect = lower value 1.02 | locus YER155C, strain BEM2, stronger effect = lower value 0.98 | locus YER167W, strain BCK2, stronger effect = lower value 1.01 | locus YFR010W, strain ubp6, stronger effect = lower value 1 | locus YGL078C, strain dbp3, stronger effect = lower value 0.995 | locus YGL086W, strain mad1, stronger effect = lower value 1 | locus YGL167C, strain pmr1, stronger effect = lower value 0.991 | locus YGL173C, strain kem1, stronger effect = lower value 0.979 | locus YGL227W, strain vid30, stronger effect = lower value 1 | locus YGL240W, strain doc1, stronger effect = lower value 1 | locus YGL248W, strain PDE1, stronger effect = lower value 0.995 | locus YGL253W, strain hxk2, stronger effect = lower value 1 | locus YGR078C, strain PAC10, stronger effect = lower value 1.01 | locus YGR135W, strain pre9, stronger effect = lower value 1 | locus YGR229C, strain SMI1, stronger effect = lower value 1.02 | locus YGR252W, strain gcn5, stronger effect = lower value 1 | locus YHR013C, strain ard1, stronger effect = lower value 0.984 | locus YHR027C, strain rpn1, stronger effect = lower value 0.988 | locus YHR030C, strain SLT2, stronger effect = lower value 0.993 and 0.983 | locus YHR079C, strain IRE1 (second series), stronger effect = lower value 1 | locus YHR079C, strain IRE1, stronger effect = lower value 1.01 | locus YHR094C, strain hxt1, stronger effect = lower value 0.982 | locus YHR129C, strain ARP1, stronger effect = lower value 0.983 | locus YHR142W, strain chs7, stronger effect = lower value 0.996 | locus YHR200W, strain rpn10, stronger effect = lower value 0.997 | locus YIL066C, strain RNR3, stronger effect = lower value 1 | locus YIL073C, strain SPO22, stronger effect = lower value 1.02 | locus YIL125W, strain kgd1, stronger effect = lower value 0.994 | locus YIR030C, strain dcg1, stronger effect = lower value 0.993 | locus YJL092W, strain hpr5, stronger effect = lower value 1 | locus YJL095W, strain BCK1 (second series), stronger effect = lower value 0.99 | locus YJL095W, strain BCK1, stronger effect = lower value 0.983 and 0.957 | locus YJL115W, strain asf1, stronger effect = lower value 0.989 | locus YJL129C, strain trk1, stronger effect = lower value 0.99 | locus YJL134W, strain LCB3, stronger effect = lower value 0.997 | locus YJL154C, strain vps35, stronger effect = lower value 0.993 | locus YJL164C, strain tpk1, stronger effect = lower value 1 | locus YJL166W, strain qcr8, stronger effect = lower value 0.989 | locus YJL168C, strain set2, stronger effect = lower value 1 | locus YJL187C, strain SWE1 (second series), stronger effect = lower value 0.987 | locus YJL187C, strain SWE1, stronger effect = lower value 0.996 | locus YJR043C, strain POL32, stronger effect = lower value 1.04 | locus YJR066W, strain TOR1, stronger effect = lower value 0.992 | locus YKL009W, strain mrt4, stronger effect = lower value 0.974 | locus YKL068W, stronger effect = lower value 0.99 | locus YKL085W, strain MDH1 (second series), stronger effect = lower value 1.01 | locus YKL085W, strain MDH1, stronger effect = lower value 1.01 | locus YKL160W, strain elf1, stronger effect = lower value 0.982 | locus YKR001C, strain vps1, stronger effect = lower value 1.01 | locus YKR026C, strain gcn3, stronger effect = lower value 0.99 | locus YKR091W, strain srl3, stronger effect = lower value 1 | locus YLL001W, strain dnm1, stronger effect = lower value 0.979 | locus YLL026W, stronger effect = lower value 0.989 | locus YLL041C, strain sdh2, stronger effect = lower value 1 | locus YLR027C, strain aat2, stronger effect = lower value 0.99 | locus YLR039C, strain RIC1, stronger effect = lower value 1.04 | locus YLR058C, strain SHM2, stronger effect = lower value 0.992 | locus YLR102C, strain apc9, stronger effect = lower value 0.992 | locus YLR113W, strain HOG1, stronger effect = lower value 0.977 | locus YLR221C, strain rsa3, stronger effect = lower value 0.981 | locus YLR258W, strain gsy2, stronger effect = lower value 0.999 | locus YLR262C, strain YPT6 (second series), stronger effect = lower value 0.986 | locus YLR262C, strain YPT6, stronger effect = lower value 1.04 | locus YLR268W, strain sec22, stronger effect = lower value 0.979 | locus YLR320W, strain mms22, stronger effect = lower value 0.979 | locus YLR330W, strain CHS5, stronger effect = lower value 1.01 | locus YLR342W, strain FKS1 (second series), stronger effect = lower value 1.01 | locus YLR342W, strain FKS1, stronger effect = lower value 1.01 | locus YLR357W, strain rsc2, stronger effect = lower value 0.979 | locus YLR370C, strain arc18, stronger effect = lower value 1 | locus YLR371W, strain rom2, stronger effect = lower value 0.984 | locus YLR384C, strain iki3, stronger effect = lower value 1.01 | locus YLR418C, strain cdc73, stronger effect = lower value 1.02 | locus YML016C, strain PPZ1, stronger effect = lower value 0.978 | locus YML032C, strain rad52, stronger effect = lower value 1 | locus YML120C, strain ndi1, stronger effect = lower value 0.996 | locus YML124C, strain tub3, stronger effect = lower value 0.991 | locus YMR058W, strain fet3, stronger effect = lower value 1.01 | locus YMR078C, strain ctf18, stronger effect = lower value 0.991 | locus YMR125W, strain sto1, stronger effect = lower value 0.975 | locus YMR129W, stronger effect = lower value 0.995 | locus YMR205C, strain PFK2, stronger effect = lower value 0.978 | locus YMR223W, strain ubp8, stronger effect = lower value 0.995 | locus YMR231W, strain pep5, stronger effect = lower value 0.999 | locus YMR307W, strain GAS1, stronger effect = lower value 1.06 | locus YNL067W, strain RPL9B, stronger effect = lower value 0.993 | locus YNL071W, strain lat1, stronger effect = lower value 0.997 | locus YNL153C, strain GIM3, stronger effect = lower value 0.993 | locus YNL183C, strain NPR1, stronger effect = lower value 0.967 | locus YNL209W, strain ssb2, stronger effect = lower value 1 | locus YNL233W, strain BNI4, stronger effect = lower value 0.998 | locus YNL248C, strain rpa49, stronger effect = lower value 0.993 | locus YNL250W, strain rad50, stronger effect = lower value 0.984 | locus YNL271C, strain bni1, stronger effect = lower value 0.991 | locus YNL298W, strain CLA4, stronger effect = lower value 1 | locus YNL307C, strain MCK1, stronger effect = lower value 0.985 | locus YNL322C, strain KRE1 (second series), stronger effect = lower value 0.979 | locus YNR049C, strain mso1, stronger effect = lower value 0.994 | locus YNR052C, strain pop2, stronger effect = lower value 0.993 | locus YOL006C, strain TOP1, stronger effect = lower value 0.968 | locus YOL012C, strain htz1 2.29 | locus YOL147C, strain pex11, stronger effect = lower value 0.992 | locus YOR001W, strain rrp6, stronger effect = lower value 1.03 | locus YOR061W, strain CKA2, stronger effect = lower value 0.988 | locus YOR069W, strain VPS5, stronger effect = lower value 0.982 | locus YOR070C, strain gyp1, stronger effect = lower value 1.02 | locus YOR080W, strain dia2, stronger effect = lower value 0.986 | locus YOR083W, strain WHI5, stronger effect = lower value 0.973 | locus YOR106W, strain vam3, stronger effect = lower value 1 | locus YOR136W, strain idh2, stronger effect = lower value 0.985 | locus YOR144C, strain elg1, stronger effect = lower value 0.998 | locus YOR184W, strain ser1, stronger effect = lower value 0.991 | locus YOR231W, strain MKK1, stronger effect = lower value 1.01 | locus YOR265W, strain rbl2, stronger effect = lower value 1 | locus YOR270C, strain vph1, stronger effect = lower value 1.03 | locus YOR290C, strain snf2, stronger effect = lower value 0.975 | locus YOR316C, strain cot1, stronger effect = lower value 0.993 | locus YPL051W, strain arl3, stronger effect = lower value 0.993 | locus YPL078C, strain atp4, stronger effect = lower value 0.997 | locus YPL106C, strain sse1, stronger effect = lower value 0.968 | locus YPL240C, strain hsp82, stronger effect = lower value 0.999 | locus YPL256C, strain CLN2, stronger effect = lower value 1.01 | locus YPR119W, strain clb2, stronger effect = lower value 0.999 | locus YPR141C, strain kar3, stronger effect = lower value 0.982 | locus YPR163C, strain tif3, stronger effect = lower value 0.996 | locus YPR167C, strain met16, stronger effect = lower value 0.995 | strain wtn01, stronger effect = lower value 0.967
